This passage reports PBM binding z-score results from the supplement of paper PMC6555819.

Holding throughout (test): PBM binding z-score (relative to random genomic background probes); higher = stronger binding; sequences stand for … in GC…GCGATTGACAGCGTAGAATGAAGG
Experiment [1] has as its system RARb homodimer (NR concentration 270 nM). The procedure, abridged:
(§1)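 Scanned fluorescence from custom Agilent 4×180K protein-binding microarrays was regression-normalized. Binding z-scores use random background probes as reference. Ligand-free nuclear receptor dimers were incubated on the arrays for 1 h and detected with antibodies against each partner (one per run).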

Experiment [2] concerns RARg:RXRa (NR concentration 270 nM, RXRa partner concentration 90 nM). The procedure, abridged:
as §1

In experiment [3] the test system is RARg homodimer (NR concentration 270 nM). An outline of the steps: as §1
Experiment [4] deals with RXRa DBDmut IVT, anti-RXR (DBD mutation: RXRa K156A/R161A, NR concentration 90 nM). The procedure, abridged: as §1
Experiment [5] deals with RXRa homodimer (NR concentration 180 nM). The procedure, abridged:
as §1

Experiment [6] has as its system THRa:RXRa (NR concentration 90 nM, RXRa partner concentration 90 nM). An outline of the steps: as §1
In experiment [7] the test system is THRa homodimer (NR concentration 90 nM). An outline of the steps:
as §1

Experiment [8] relates to VDR homodimer (NR concentration 270 nM). The procedure, abridged:
as §1

Turning to TCTTGTAGTTCAAAGGTTAAGAAAGCCGAAGCCT, the PBM binding z-score in experiment [1] turned out to be 2.54; in experiment [2] it was 4.81; in experiment [3], 2.39; in experiment [4], 2.69; in experiment [5], 6.78; in experiment [6] it was 2.53. The PBM binding z-score in experiment [7] is -0.0884; in experiment [8] it was 1.9.
Turning to CAAACTAGGTCAATAGGTCAAAGTCCGCTTCCCG, the PBM binding z-score came to 5.26 in experiment [1]; 7.95 in experiment [2]; 6.55 in experiment [3]; 2.03 in experiment [4]; 6.54 in experiment [5]; 3.62 in experiment [6]. Further, the PBM binding z-score in experiment [7] worked out at 1.05; in experiment [8] it was 2.03.
For TCATATAGGTAAAGGTGTAAGTCGAACGATATGA, the PBM binding z-score in experiment [1] was -0.352; in experiment [2], 0.365; in experiment [3] it was 0.406; in experiment [4] it was 0.642; in experiment [5] it was 0.621; in experiment [6] it was -0.275. The PBM binding z-score in experiment [7] was -0.761; in experiment [8], -0.275.
GTACCAAGGTGAATAGGTCGTTGAGGAGTAGGCG: the PBM binding z-score is 1.97 in experiment [1]; 2.83 in experiment [2]; 1.46 in experiment [3]; -0.482 in experiment [4]; 1.63 in experiment [5]; 1.76 in experiment [6]. Moreover, the figures for the PBM binding z-score in experiment [7] and in experiment [8] were 0.714 and 0.676, respectively.
GCTGCTAGGTCAACCGATGGTCAGCTAAAGCTCG: the PBM binding z-score in experiment [1] worked out at 3.51; in experiment [2], 5.42; in experiment [3] it was 5.15; in experiment [4], 1.31; in experiment [5] it was 3.11; in experiment [6] it was 2.71. In addition, the PBM binding z-score in experiment [7] was 0.689; in experiment [8] it was -0.333.
For CAGTCTAGGTCAGGGCCAGTATAGGAGGAACGTT, the PBM binding z-score in experiment [1] turned out to be 2.84; in experiment [2] it was 3.02; in experiment [3], 3.96; in experiment [4], 0.701; in experiment [5] it was 1.55; in experiment [6] it was 2.42. For the same sequence, the PBM binding z-score was found to be 1.52 in experiment [7] and 0.322 in experiment [8].
For the sequence ACTTACGGGTAAACGAGGTTATAGCACGCGTATA, the PBM binding z-score worked out at 1.12 in experiment [1]; 0.939 in experiment [2]; 0.812 in experiment [3]; 0.819 in experiment [4]; 1.57 in experiment [5]; 3.64 in experiment [6]. Also, the PBM binding z-score in experiment [7] amounted to 0.765; in experiment [8], 1.45.
On to ACTAGCAGGCCAAGTTTGCGTCACTCAAACAAAG, for which the PBM binding z-score was 0.00722 in experiment [1]; -0.201 in experiment [2]; -0.0389 in experiment [3]; 0.079 in experiment [4]; -0.299 in experiment [5]; -0.253 in experiment [6]. Moreover, the figures for the PBM binding z-score in experiment [7] and in experiment [8] were -0.635 and 0.0311, respectively.
On to CCGACTGGGGCAAAGGTTATCATACTCAGTACGA, for which the PBM binding z-score was 1.89 in experiment [1]; 3 in experiment [2]; 1.45 in experiment [3]; 0.137 in experiment [4]; 3.11 in experiment [5]; 1.66 in experiment [6]. In addition, the PBM binding z-score in experiment [7] was -0.0355; in experiment [8], 0.133.
Turning to GCACGGAGGACAAGGTCAGAGCTTTGTCCGTAGA, the PBM binding z-score in experiment [1] was 3.22; in experiment [2] it was 3.17; in experiment [3], 3.57; in experiment [4], 1.01; in experiment [5], 2.56; in experiment [6] it was 2.89. The PBM binding z-score in experiment [7] is 1.58; in experiment [8] it was 0.622.
For the sequence CATACAGGGTCAGCTAGGCCAAAGTAGGGACGGC, the PBM binding z-score in experiment [1] is 3.27; in experiment [2] it was 4.71; in experiment [3], 5.14; in experiment [4], 1.49; in experiment [5], 4.24; in experiment [6], 3.16. Also, the figures for the PBM binding z-score in experiment [7] and in experiment [8] were 0.87 and 2.11, respectively.
As to TCAGACAGGTGAAGGTCACTCAGGTACGCAGTCG, the PBM binding z-score in experiment [1] amounted to 4.11; in experiment [2], 3.63; in experiment [3], 4.11; in experiment [4], 1.7; in experiment [5], 3.51; in experiment [6], 3.79. In addition, the values for the PBM binding z-score in experiment [7] and in experiment [8] were 1.43 and 2.39, respectively.
As for GCTGCTAGGTCAAATGATGGTCAGCTAAAGCTCG, the PBM binding z-score worked out at 3.24 in experiment [1]; 5.08 in experiment [2]; 5.22 in experiment [3]; 1.89 in experiment [4]; 3.09 in experiment [5]; 2.78 in experiment [6]. Further, the PBM binding z-score in experiment [7] was 0.255; in experiment [8], -0.00739.
Take TAACCAAGGTGAGCTGAGGTCGTTGATCCAACTC: the PBM binding z-score was 1.63 in experiment [1]; 1.33 in experiment [2]; 0.926 in experiment [3]; -0.0437 in experiment [4]; 1.58 in experiment [5]; 4.65 in experiment [6]. Also, the PBM binding z-score in experiment [7] was 1.86; in experiment [8] it was 1.81.
In the case of GTACCAAGGCGAATAGGTCGTTGATGAGTAGGCG, the PBM binding z-score in experiment [1] was 0.278; in experiment [2], 0.265; in experiment [3], 0.191; in experiment [4] it was -0.465; in experiment [5], 0.543; in experiment [6], 0.0285. Moreover, the values for the PBM binding z-score in experiment [7] and in experiment [8] were -0.524 and -0.0798, respectively.
Consider GCTCGGACGACAAGGTCAGAGCTTTGTCCGTAGA, for which the PBM binding z-score in experiment [1] is 2.73; in experiment [2], 2.72; in experiment [3], 3.07; in experiment [4], 0.365; in experiment [5], 2.23; in experiment [6], 2.54. Further, the PBM binding z-score came out at 0.94 in experiment [7] and 0.617 in experiment [8].
For GATACAGGGTCAGCTAGAGGCCATAGTATGGAAA, the PBM binding z-score in experiment [1] stood at 3.52; in experiment [2] it was 6.77; in experiment [3], 4.83; in experiment [4], 1.57; in experiment [5] it was 3.96; in experiment [6], 3.29. Also, the PBM binding z-score in experiment [7] is 0.486; in experiment [8] it was 1.33.
